Screening results from PubChem BioAssay.
PolyA inhibitor: inhibitors of polyadenylation in S. cerevisiae | S. cerevisiae SKY197-pL101 polyadenylation reporter, beta-gal luminescence; efflux-impaired pdr1/pdr3 knockout yeast; score 100 = 6 SD above DMSO | activity score, % at 12 µM | 0.02% of 300,000 active | AID 1875;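 active = lowest replicate activity score at least 50, where 100 means six control SD above control mean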;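 also: yeast exposed to compound for 9 h at 30 °C; higher score means more reporter readthrough which indicates perturbed polyadenylation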
PKA-R1A act: activators of PKA-R1A complex | P00514+P68181 | PKA-R1A dissociation, Cy5-IP20 fluorescence polarization; scaled: DMSO 0%, 113 µM cGMP 100% | activation, % at 11.4 µM | 0.083% of 340,000 active | AID 504707;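 active = percent activation above the mean of all tested compounds plus 3 SD, cut at about 19% in these data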;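 also: higher means more PKAc released from R1A so a rise in polarization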
V-ATPase pHluor: alters yeast V-ATPase proton transport; S. cerevisiae, pHLuorin cytosolic pH fluorescence; response, % at 10 µM; 0.37% of 350,000 active; AID 504577; in the data active = response mostly above about 7.3%, no sharp cut-off; inactive = mostly below about 5.4%; also: actives read high
JMJD2C inh: human JMJD2C demethylase inhibition. 0.069% of 330,000 active. inhibition, % at 2.35 µM. GST-JMJD2C(1-420) H3K9me3 demethylation, DELFIA europium. AID 2099. Q9H3R0;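 active = more than half of a compound's replicate wells show inhibition beyond 50%, single wells judged on their own value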;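 also: signal counts dimethyl H3K9 product captured on neutravidin plate; 0% = median of DMSO wells and 100% = 0.3 times that DMSO median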
PKA-R2B activ: PKA-R2B complex activation; activation, % at 11.4 µM; PKA-R2B holoenzyme dissociation, Cy5-IP20 fluorescence polarization; R2B truncated from residue 108, S112A mutant; 0% DMSO only, 100% 113 µM cGMP; 0.079% of 340,000 active; AID 504700; P22694+P31323;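 active = activation above a cutoff set at the mean over all compounds plus 3 SD, cut at about 18% in these data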;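 also: higher means more holoenzyme dissociation and a rise in polarization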
Target sequence (P31323 whole entry, looked up, other chains not shown, the tested form may be a part): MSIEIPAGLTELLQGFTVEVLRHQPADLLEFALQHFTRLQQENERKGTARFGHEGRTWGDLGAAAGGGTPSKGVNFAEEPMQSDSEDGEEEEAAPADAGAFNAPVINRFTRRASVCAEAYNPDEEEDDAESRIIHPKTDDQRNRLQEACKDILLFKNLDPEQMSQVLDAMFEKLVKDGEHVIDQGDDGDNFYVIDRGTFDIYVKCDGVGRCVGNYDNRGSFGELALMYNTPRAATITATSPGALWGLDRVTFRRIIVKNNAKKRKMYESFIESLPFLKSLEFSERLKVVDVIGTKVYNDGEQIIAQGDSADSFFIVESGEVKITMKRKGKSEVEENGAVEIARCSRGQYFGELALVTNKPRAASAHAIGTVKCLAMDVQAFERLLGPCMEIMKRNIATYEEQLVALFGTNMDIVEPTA
Yeast superoxide: lowers age-related superoxide in aged yeast cells; S. cerevisiae aged cells, superoxide DHE fluorescence; active compounds read low; superoxide response (% of plate mean), % at 10 µM; 0.18% of 330,000 active; AID 2690;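 active = superoxide response under a set limit, about three screen SD below normal, cut at about 65% in these data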;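 also: yeast aged for seven days with compound at 30 °C before DHE staining; 100% = average MFI of all compound-treated wells on the plate with controls excluded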
* = called active by the depositor. Compounds with a hit are over-represented: about 0.78% of the library has one in this group of screens.

Results for C=CCN(CC=C)CC(O)CN(c1cc([N+](=O)[O-])ccc1OC)S(=O)(=O)c1ccccc1 (stereo not given) ?
PolyA inhibitor: 19.9; PKA-R1A act: -4.3; V-ATPase pHluor: 0.3; JMJD2C inh: 0.7; PKA-R2B activ: -5.9; Yeast superoxide: 95.6

What do the screens show for `CCCCc1ncc(CN2CCC(n3nccc3NC(=O)c3ccccc3Cl)CC2)[nH]1`?
PolyA inhibitor: 5.3; PKA-R1A act: -7.5; V-ATPase pHluor: 5.8; JMJD2C inh: -1.6; PKA-R2B activ: -5.5; Yeast superoxide: 87.5

How did COc1ccc(-c2nc(CN3CCC(C(=O)NC4CCCc5ccccc54)CC3)c(C)o2)cc1OC (stereo not given) do in these assays?
PKA-R1A act: -0.4; V-ATPase pHluor: 13.4*; PKA-R2B activ: -6.9

How did C#CCOCCOCCOCCNc1nc(N2CCN(C(=O)CCCCCCCCCCNC(=O)Cn3cc(CCCCCN)nn3)CC2)nc(N2CCN(C(=O)CCCCCCCCCCNC(=O)Cn3cc(C[C@@H](C)O)nn3)CC2)n1 do in these assays?
PKA-R1A act: 5.4; V-ATPase pHluor: 8.6*; PKA-R2B activ: -1.1; Yeast superoxide: 101.0

Results for O=C(CN1CCCC1)Nc1ccc(OC(F)(F)F)cc1 ?
PolyA inhibitor: 2.5; PKA-R1A act: 12.3; V-ATPase pHluor: 0.2; JMJD2C inh: -11.0; PKA-R2B activ: 0.6; Yeast superoxide: 106.3

Results for CCCN(C(=O)CSc1ccccc1C(=O)O)C1CCS(=O)(=O)C1 (stereo not given) ?
PKA-R1A act: -2.0; V-ATPase pHluor: 14.6*; JMJD2C inh: -4.3; PKA-R2B activ: 4.1; Yeast superoxide: 111.1

What do the screens show for `O=C(O)c1cccc(NC(=O)c2ccccc2NC(=O)c2cccc([N+](=O)[O-])c2)c1`?
PolyA inhibitor: 6.7; PKA-R1A act: -2.5; V-ATPase pHluor: 6.4; JMJD2C inh: -6.6; PKA-R2B activ: -5.4; Yeast superoxide: 106.0

Results for COc1ccc(N2C(=O)N3[C@H](c4ccc(Cl)cc4)[C@@H]4C(=O)N(C5CCCCC5)C(=O)[C@@H]4[C@]3(Cc3ccc(Cl)cc3)C2=O)cc1 ?
PolyA inhibitor: -5.7; PKA-R1A act: 0.1; V-ATPase pHluor: 1.1; JMJD2C inh: 5.3; PKA-R2B activ: -4.0; Yeast superoxide: 95.3

How did Cc1cccc(C)c1NC(=O)CN(C)C(=O)c1ccc2c(=O)n3c(nc2c1)CCC3 do in these assays?
PKA-R1A act: -2.5; V-ATPase pHluor: -6.6; JMJD2C inh: 9.0; PKA-R2B activ: -14.3; Yeast superoxide: 65.4*

What do the screens show for `O=c1cc(N=Nc2ccc(Cl)cc2)[nH]c(=O)[nH]1`?
PolyA inhibitor: -47.8; PKA-R1A act: -1.8; V-ATPase pHluor: 12.9*; JMJD2C inh: -3.2; PKA-R2B activ: 5.2; Yeast superoxide: 76.8

Results for Cc1ccc(-c2nnc(Nc3ccc(CC(N)=O)cc3)c3ccccc23)cc1S(=O)(=O)NCC1CCCO1 (stereo not given) ?
PolyA inhibitor: 20.5; PKA-R1A act: 9.8; V-ATPase pHluor: -3.0; JMJD2C inh: -5.0; PKA-R2B activ: -11.9; Yeast superoxide: 92.0

What do the screens show for `COc1ccc(C(=O)NCC(C)(C)N2CCOCC2)cc1S(=O)(=O)NCc1ccc(Cl)cc1`?
PKA-R1A act: -18.9; V-ATPase pHluor: 21.4*; PKA-R2B activ: -11.7

Results for CC1OC(CC(=O)O)CC2=C1C(=O)c1c(O)cccc1C2=O (stereo not given) ?
PKA-R1A act: -0.8; V-ATPase pHluor: 116.6*; PKA-R2B activ: -9.4

What do the screens show for `O=C(Nc1ccn(CCCNCC(c2ccccc2)c2ccccc2)c(=O)n1)OCc1ccccc1`?
PKA-R1A act: 0.1; V-ATPase pHluor: -1.5; PKA-R2B activ: -6.5

Results for O=C(O)CC1(CC(=O)NCc2ccc(Cl)cc2)CCCCC1 ?
PolyA inhibitor: 8.7; PKA-R1A act: -6.8; V-ATPase pHluor: 3.1; JMJD2C inh: 2.5; PKA-R2B activ: 0.6; Yeast superoxide: 99.3

What do the screens show for `CSc1nsc(SCC(=O)Nc2nc3ccc(C)cc3s2)n1`?
PolyA inhibitor: 37.9; PKA-R1A act: 11.1; V-ATPase pHluor: -2.8; JMJD2C inh: -7.2; PKA-R2B activ: 2.2; Yeast superoxide: 115.0

How did CCc1ccc(C2CC(=O)N(c3ccc(F)cc3)C3=C2C(=O)OC3)cc1 (stereo not given) do in these assays?
PolyA inhibitor: 5.7; PKA-R1A act: -4.4; V-ATPase pHluor: 1.4; JMJD2C inh: 18.6; PKA-R2B activ: -13.6; Yeast superoxide: 81.4

What do the screens show for `CN(C)S(=O)(=O)c1ccc(N2CCOCC2)c(C(=O)NCc2ccc3c(c2)OCO3)c1`?
PKA-R1A act: -5.0; V-ATPase pHluor: -1.9; JMJD2C inh: 7.4; PKA-R2B activ: 5.5; Yeast superoxide: 61.8*

Results for COc1cccc(NC(=O)CN(C)C(=O)CNC(=O)c2ccc3ccccc3c2)c1 ?
PolyA inhibitor: -3.1; PKA-R1A act: 5.1; V-ATPase pHluor: 0.8; JMJD2C inh: 10.8; PKA-R2B activ: -6.6; Yeast superoxide: 91.8

How did CS(=O)(=O)Nc1ccc2c(c1)nc1n2CCOC1 do in these assays?
PolyA inhibitor: -3.2; PKA-R1A act: -18.1; V-ATPase pHluor: 20.2*; JMJD2C inh: -15.2; PKA-R2B activ: -3.0; Yeast superoxide: 97.6

Results for Cc1cc(OCC(=O)NCCc2cccc(F)c2)c2c(C)cc(=O)oc2c1 ?
PolyA inhibitor: 4.6; PKA-R1A act: -9.8; V-ATPase pHluor: -8.2; JMJD2C inh: -13.5; PKA-R2B activ: -9.4; Yeast superoxide: 110.4

Results for COc1ccc(S(=O)(=O)N2CCCOC2CNC(=O)C(=O)NCCCN2CCOCC2)cc1C (stereo not given) ?
PolyA inhibitor: 0.5; PKA-R1A act: -10.0; V-ATPase pHluor: 0.5; JMJD2C inh: 3.4; PKA-R2B activ: -0.9; Yeast superoxide: 94.2

How did Cc1cccc(N(CC(=O)Nc2ccccc2F)S(C)(=O)=O)c1 do in these assays?
PolyA inhibitor: 3.2; PKA-R1A act: -2.3; V-ATPase pHluor: -4.2; JMJD2C inh: 0.1; PKA-R2B activ: 2.2; Yeast superoxide: 94.1

How did CSc1ccccc1NC(=O)CN(c1cccc(C)c1)S(C)(=O)=O do in these assays?
PolyA inhibitor: 2.0; PKA-R1A act: 6.7; V-ATPase pHluor: 13.1*; JMJD2C inh: 6.2; PKA-R2B activ: -3.7; Yeast superoxide: 97.8

Results for O=c1c(Br)ccc(Br)cc1Br ?
PKA-R1A act: -2.1; V-ATPase pHluor: 62.1*; PKA-R2B activ: -2.2

Results for Cn1ccnc1SCC(=O)NC1(C#N)CCCCC1 ?
PolyA inhibitor: 16.8; PKA-R1A act: 11.5; V-ATPase pHluor: 0.3; JMJD2C inh: 0.0; PKA-R2B activ: -6.3; Yeast superoxide: 92.1
